Assay results reported in article PMC5540273 (PLoS ONE, 2017).

What was measured:
Conditions in all cases: concentration: 1 μM, replicates: in singlicate; n = 1
[1] = test system: MAST1
[2] = test system: T1, MEK1
T1 construct: gene MAP2K1

[3] = test system: T2, MEK2
T2 construct: gene MAP2K2

[4] = test system: T3, MEK3
T3 construct: gene MAP2K3

[5] = test system: T4, MEK4
T4 construct: gene MAP2K4

[6] = test system: T5, MEK5
T5 construct: gene MAP2K5

[7] = test system: T6, MEK6
T6 construct: gene MAP2K6

[8] = test system: MELK
[9] = test system: MERTK
[10] = test system: MET
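Note: KINOMEscan kinase panel screen.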

| SMILES | %Inh [1] [%] | %Inh [2] [%] | %Inh [3] [%] | %Inh [4] [%] | %Inh [5] [%] | %Inh [6] [%] | %Inh [7] [%] | %Inh [8] [%] | %Inh [9] [%] | %Inh [10] [%] |
| --- | --- | --- | --- | --- | --- | --- | --- | --- | --- | --- |
| Cc1ccc(-c2nc(Nc3ccncc3)c3ccccc3n2)s1 [GSK189015] | 0 | 11 | 1 | 0 | 11 | 17 | 0 | 0 | 11 | 10 |
| COc1cc2ncnc(Nc3cccc(Br)c3)c2cc1OC.Cl [GI230329] | 20 | 0 | 0 | 0 | 20 | 86 | 0 | 0 | 45 | 0 |
| COc1ccc(Nc2nccc(N3CCC(NC(=O)C(C)c4ccc(Cl)cc4)CC3)n2)cc1 (centres unmarked) [GSK1379812] | 0 | 0 | 0 | 0 | 5 | 10 | 0 | 0 | 22 | 0 |
| COc1ccc(CSc2nnc(-c3ccc4ncsc4c3)o2)cc1C(F)(F)F | 0 | 0 | 9 | 9 | 0 | 0 | 24 | 0 | 16 | 0 |
| COC(=O)C(Cc1ccccc1)NC(=O)NC1CCN(c2ccnc(Nc3ccc(F)cc3)n2)C1 (centres unmarked) [GSK1379714] | 42 | 35 | 0 | 31 | 0 | 54 | 4 | 40 | 0 | 0 |
| Fc1ccc(-c2nc[nH]c2-c2ccncc2)cc1 [SB-217360] | 0 | 36 | 58 | 32 | 6 | 66 | 0 | 0 | 19 | 0 |
| c1ccc(-c2ccnc3[nH]ccc23)cc1 [SB-693578] | 44 | 49 | 29 | 10 | 28 | 45 | 0 | 0 | 15 | 0 |
| Cc1ccc(NC(=O)Nc2ccccc2F)cc1-c1ccc(C(=O)Nc2ccncc2)cc1 [GSK1398477] | 0 | 0 | 0 | 0 | 26 | 37 | 0 | 14 | 31 | 0 |
| COC(=O)c1cccc(NC(=O)NC2CCN(c3ccnc(Nc4ccc(OC)cc4)n3)C2)c1 (centres unmarked) [GSK1379746] | 13 | 0 | 0 | 0 | 34 | 33 | 0 | 0 | 22 | 0 |
| Fc1ccc(-c2nc3n(c2-c2ccncc2)CCS3)cc1 [GI98581] | 0 | 0 | 0 | 0 | 12 | 14 | 0 | 5 | 12 | 0 |
| COC(=O)C(NC(=O)NC1CCN(c2ccnc(Nc3ccc(F)cc3)n2)C1)c1ccccc1 (centres unmarked) [GSK1379712] | 0 | 19 | 0 | 0 | 16 | 86 | 0 | 20 | 0 | 0 |
| O=C1NC(=O)C(c2ccc(Cl)cc2)=C1Nc1cccc(Cl)c1 [SB-317651] | 23 | 0 | 13 | 27 | 0 | 4 | 3 | 16 | 2 | 0 |
| Cc1cnc(N)c(/C=C/c2cncc(C(=O)NCCc3ccc(Cl)cc3Cl)c2)c1.Cl [GSK190937] | 5 | 0 | 0 | 0 | 34 | 41 | 0 | 2 | 29 | 0 |
| O=c1cc(N2CCOCC2)nc2n(Cc3cccc(Cl)c3Cl)c3ccccc3n12 [GSK2299009] | 0 | 0 | 0 | 0 | 34 | 75 | 0 | 89 | 41 | 0 |
| Cc1ccc(NC(=O)Nc2ccc(Cl)cc2)cc1-c1ccc(C(=O)Nc2ccncc2)cc1 [GSK1398472] | 0 | 0 | 0 | 0 | 26 | 11 | 0 | 0 | 0 | 0 |
| COc1ccc(Nc2nccc(N3CCC(NC(=O)C(C)c4ccc(Cl)cc4)C3)n2)cc1 (centres unmarked) [GSK1379735] | 0 | 0 | 0 | 0 | 20 | 13 | 0 | 7 | 33 | 0 |
| Nc1nccc(-c2c(-c3ccc(F)cc3)ncn2C2CCN(Cc3ccccc3)CC2)n1 [SB-219980] | 4 | 7 | 9 | 19 | 38 | 28 | 21 | 15 | 0 | 0 |
